Each structure is given as a SMILES string. Calls of active or inactive are those of the source. How the calls were made is not given here.

From PubChem BioAssay AID651730 (NMMLSC, 2012) come the findings set out here.

This assay in a line: V-ATPase regulators in yeast, S. cerevisiae, pHLuorin, powder sets 2-3, dose response (AID 651730). To be noted: S. cerevisiae vacuolar pH, pHluorin fluorescence; series mostly up to 100 µM.
As to `CN(C)S(=O)(=O)c1cccc(C(=O)Nc2ccccc2N2CCOCC2)c1`, the call was inactive.
Take `NC(=O)c1ccc(C(=O)N2CCN(c3nc4ccc(F)cc4s3)CC2)o1`: the compound was classed as inactive.
As to `O=C(c1cccc(Br)n1)N1CCN(c2nc3ccc(F)cc3s2)CC1`, the call was inactive.
Next, `O=C(c1cc(Cl)ccn1)N1CCN(c2nc3ccc(F)cc3s2)CC1`: “inactive”; `O=C(Nc1ccccc1N1CCOCC1)c1cccc(C(F)(F)F)n1`: “inactive”; `Nc1ncc(C(=O)Nc2ccccc2N2CCOCC2)o1`: “inactive”.
Regarding `Cc1cncc(C(=O)Nc2ccccc2N2CCOCC2)n1`, the call was inactive.
With `CN(C)S(=O)(=O)c1cccc(C(=O)N2CCN(c3nc4ccc(F)cc4s3)CC2)c1`, the outcome was inactive.
Regarding `CN(C)Cc1cccc(C(=O)Nc2ccccc2N2CCOCC2)c1`, the call was inactive.
As to `O=C(Nc1ccccc1N1CCOCC1)c1ccc(C(F)(F)F)o1`, the compound was classed as inactive.
The result for `Nc1cncc(C(=O)N2CCN(c3nc4ccc(F)cc4s3)CC2)n1` reads “inactive”.
Next, `N#Cc1ccnc(C(=O)N2CCN(c3nc4ccc(F)cc4s3)CC2)c1`: “inactive”; `Cc1ccnc(C(=O)Nc2ccccc2N2CCOCC2)c1`: “inactive”; `N#Cc1ccnc(C(=O)Nc2ccccc2N2CCOCC2)c1`: “inactive”.
Take `CS(=O)(=O)c1ccc(C(=O)Nc2ccccc2N2CCOCC2)o1`: the compound was called inactive.
Turning to `NC(=O)c1cccc(C(=O)Nc2ccccc2N2CCOCC2)c1`, the compound was called inactive.
Take `CS(=O)(=O)c1ccc(C(=O)N2CCN(c3nc4ccc(F)cc4s3)CC2)o1`: the outcome was inactive.
`COCc1cccc(C(=O)Nc2ccccc2N2CCOCC2)c1`: the call was inactive.
`CN(C)C(=O)c1cccc(C(=O)Nc2ccccc2N2CCOCC2)c1`: the compound was classed as inactive.
On to `Nc1ncc(C(=O)N2CCN(c3nc4ccc(F)cc4s3)CC2)o1`, for which the compound was called inactive.
For the compound `Cc1cccc(C(=O)N2CCN(c3nc4ccc(F)cc4s3)CC2)n1`, the compound was called inactive.
As to `O=C(Nc1ccccc1N1CCOCC1)c1cccc(Br)n1`, the call was inactive.
Regarding `NS(=O)(=O)c1cccc(C(=O)N2CCN(c3nc4ccc(F)cc4s3)CC2)c1`, the outcome was inactive.
`O=C(c1cccc(C(F)(F)F)c1)N1CCN(c2nc3ccc(F)cc3s2)CC1`: the compound was called inactive.
Turning to `CN(C)Cc1ccc(C(=O)Nc2ccccc2N2CCOCC2)o1`, the compound was classed as inactive.
`Cc1cncc(C(=O)N2CCN(c3nc4ccc(F)cc4s3)CC2)n1`: the outcome was inactive.
For the compound `O=C(c1cc(CO)ccn1)N1CCN(c2nc3ccc(F)cc3s2)CC1`, the call was inactive.
On to `O=C(Nc1ccccc1N1CCOCC1)c1cccc(Cl)n1`, for which the outcome was inactive.
`Cc1ccc(C(=O)N2CCN(c3nc4ccc(F)cc4s3)CC2)o1`: the call was inactive.
Take `O=C(c1cccc(Cl)n1)N1CCN(c2nc3ccc(F)cc3s2)CC1`: the compound was classed as inactive.
